Laboratory results published in PubChem BioAssay (NCATS).
Results filed as inconclusive are left out. Active and inactive are the calls of the source. Unless noted, calls follow the shape of the dose curve; as a rule, active = well fitted curve in the direction sought with a large enough effect; inconclusive = small, poorly fitted or top-dose-only effect, or another doubt; inactive = no such curve, though single readings can be large; an effect the other way counts as inactive or inconclusive.

Legend:
[1] = biological target: Luciferin 4-monooxygenase (Photinus pyralis) (UniProt P08659); assay: Biochemical firefly luciferase enzyme assay for NPC (AID 624030);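 also: purified P. pyralis luciferase at 10 nM with luciferin and ATP substrate; series mostly up to about 59 µM; nearly all actives have a fitted effect of over 70% in size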
How it was run: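 Counter-screen for direct inhibition of the luciferase enzyme by approved-drug library compounds, run at 10 nM enzyme in 50 mM Tris acetate (final). Luminescence was read within 5 min of enzyme-buffer addition and normalized to PTC124 versus DMSO (0%).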

[2] = S16 Schwann cell viability assay (CellTiter-Glo assay) (AID 624031);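 also: native untransfected S16 rat Schwann cells; series mostly up to about 58 µM; nearly all actives have a fitted effect of over 70% in size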
How it was run: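 Counter-screen for cytotoxicity: parental S16 rat Schwann cells lacking the PMP22 reporters, treated 24 h with compound, viability from cellular ATP by CellTiter-Glo luminescence, normalized to DMSO (0%) and no-cell wells.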

[3] = S16 Schwann cell PMP22 intronic element firefly luciferase assay (AID 624032); also: series mostly up to about 58 µM; nearly all actives have a fitted effect of over 30% in size
How it was run: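 Rat S16 Schwann cells stably carrying a PMP22 intronic element-driven Fluc reporter were seeded overnight, then exposed to compounds for 24 h at 37 °C. Luminescence was normalized to PTC124 (positive control) and DMSO (0% activity).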

[4] = biological target: Glutaminase kidney isoform, mitochondrial (Homo sapiens) (UniProt O94925); assay: qHTS for Inhibitors of Glutaminase (GLS): LOPAC Validation (AID 624146); also: nearly all actives have a fitted effect of over 60% in size; also: potency is read from the fitted curve at half-maximal effect
How it was run: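 Two-point fluorescence kinetic (t0, 30 min RT) for hKGA; glutamate detected via glutamate oxidase–HRP–Amplex Red. Substrate: 1 mM L-glutamine solution; buffer 45 mM KH2PO4, pH 8.2.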

[5] = qHTS of Trypanosoma Brucei Inhibitors: LOPAC Validation (AID 624147)
How it was run: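 Activity of T. brucei pyruvate kinase was followed by Kinase-Glo Plus luminescence after the enzyme reacted 45 min at room temperature with 130 uM ADP (final) and substrate. Test compounds were added before ADP at multiple concentrations.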

[6] = S16 Schwann cell PMP22 intronic element beta-lactamase assay (AID 624044; calls by dose curve; also: nearly all actives have a fitted effect of over 15% in size; also: potency is read from the fitted curve at half-maximal effect)
How it was run: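 Beta-lactamase reporter under a PMP22 intronic regulatory element in stable S16 rat Schwann cells; 24 h compound exposure. 460 nm blue signal normalized between DMSO (0%) and potassium clavulanate, with 535 nm FRET tracking viability; curves classed by r2 and response.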

Measured: Potency

Sequence of Luciferin 4-monooxygenase (Photinus pyralis) (P08659 whole entry, looked up): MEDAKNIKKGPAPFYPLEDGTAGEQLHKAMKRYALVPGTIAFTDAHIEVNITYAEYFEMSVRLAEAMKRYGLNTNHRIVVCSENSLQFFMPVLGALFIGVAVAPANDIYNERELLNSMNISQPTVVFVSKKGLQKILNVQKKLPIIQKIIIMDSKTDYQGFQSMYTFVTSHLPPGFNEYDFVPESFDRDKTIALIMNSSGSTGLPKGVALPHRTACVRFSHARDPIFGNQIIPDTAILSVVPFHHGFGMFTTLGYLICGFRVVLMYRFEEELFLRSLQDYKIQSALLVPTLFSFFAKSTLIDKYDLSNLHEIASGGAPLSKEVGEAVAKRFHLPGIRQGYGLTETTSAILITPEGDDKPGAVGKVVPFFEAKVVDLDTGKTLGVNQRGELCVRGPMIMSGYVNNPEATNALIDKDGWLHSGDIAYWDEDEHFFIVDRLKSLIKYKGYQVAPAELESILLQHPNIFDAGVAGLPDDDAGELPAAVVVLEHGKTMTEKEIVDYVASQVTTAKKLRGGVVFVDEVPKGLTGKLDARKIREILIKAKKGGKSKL
Sequence of Glutaminase kidney isoform, mitochondrial (Homo sapiens) (O94925 whole entry, looked up, canonical isoform): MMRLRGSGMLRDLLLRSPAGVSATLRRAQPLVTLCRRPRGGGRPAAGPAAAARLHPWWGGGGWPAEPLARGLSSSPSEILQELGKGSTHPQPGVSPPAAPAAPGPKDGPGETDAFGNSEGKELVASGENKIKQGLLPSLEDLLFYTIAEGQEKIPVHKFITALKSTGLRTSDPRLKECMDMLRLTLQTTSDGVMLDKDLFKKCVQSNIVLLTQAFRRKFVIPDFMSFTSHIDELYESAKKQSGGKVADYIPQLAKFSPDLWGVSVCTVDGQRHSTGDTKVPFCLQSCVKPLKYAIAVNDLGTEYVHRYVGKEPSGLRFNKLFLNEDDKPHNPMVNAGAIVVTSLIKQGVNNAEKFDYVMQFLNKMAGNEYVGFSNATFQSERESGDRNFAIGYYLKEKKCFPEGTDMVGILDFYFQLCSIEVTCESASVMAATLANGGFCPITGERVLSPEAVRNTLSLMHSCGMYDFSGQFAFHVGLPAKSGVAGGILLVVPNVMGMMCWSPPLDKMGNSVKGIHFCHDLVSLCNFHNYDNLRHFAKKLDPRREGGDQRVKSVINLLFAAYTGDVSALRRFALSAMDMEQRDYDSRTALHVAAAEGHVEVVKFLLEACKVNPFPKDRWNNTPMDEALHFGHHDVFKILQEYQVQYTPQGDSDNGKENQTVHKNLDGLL

CCCN(CCC)CCc1cccc2c1CC(=O)N2
inactive: [1] | [2] | [3] | [4] | [5]

CCc1cccc(N(C)C(N)=Nc2cccc3ccccc23)c1
inactive: [1] | [2] | [3] | [4] | [5]

CN(C)C(=O)Oc1ccc[n+](C)c1
inactive: [1] | [3] | [4] | [5]

CN(C)CCCN1c2ccccc2Sc2ccc(C(F)(F)F)cc21
inactive: [1] | [4]

CC1=NS(=O)(=O)c2cc(Cl)ccc2N1
inactive: [1] | [2] | [4] | [5]

CC1=C(C)C(=O)C(CCCCC#CCCCC#CCO)=C(C)C1=O
active: [4] 11.2 µM
inactive: [1] | [6] | [5]

CN(C)CC/C=C1\c2ccccc2COc2ccccc21
inactive: [1] | [4] | [5]

CCOC(=O)C1=C(C)NC(C)=C(C(=O)OC)C1c1cccc(Cl)c1Cl (centres undefined)
inactive: [1] | [2] | [6] | [4] | [5]

CCN(Cc1ccncc1)C(=O)C(CO)c1ccccc1 (centres undefined)
inactive: [1] | [2] | [6] | [4]

c1ccc2c(c1)CCCC2C1=NCCN1 (centres undefined)
inactive: [4] | [5]

CC(C)(C)NCC(O)c1cc(O)cc(O)c1 (centres undefined)
inactive: [5]

CCCC(C(=O)OCCN(CC)CC)(c1ccccc1)c1ccccc1
inactive: [1] | [3] | [6] | [4] | [5]

CCCCNc1c(C(=O)OCC)c(C)nc2c1cnn2CC
inactive: [1] | [6] | [4] | [5]

O=C1CC2(CCCC2)CC(=O)N1CCCCN1CCN(c2ncccn2)CC1
inactive: [1] | [2] | [3] | [4] | [5]

COCCCC/C(=N\OCCN)c1ccc(C(F)(F)F)cc1
inactive: [4]

Nc1c2c(nc3ccccc13)CCCC2O (centres undefined)
inactive: [1] | [3] | [4] | [5]

COc1cc(C(=O)OCCCN2CCCN(CCCOC(=O)c3cc(OC)c(OC)c(OC)c3)CC2)cc(OC)c1OC
active: [6] 15.8 µM
inactive: [1] | [4]

COc1ccc([C@@H]2Sc3ccccc3N(CCN(C)C)C(=O)[C@@H]2OC(C)=O)cc1
inactive: [1] | [2] | [3] | [4] | [5]

CN1C[C@H](C(=O)N[C@]2(C)O[C@@]3(O)[C@@H]4CCCN4C(=O)[C@H](Cc4ccccc4)N3C2=O)C[C@@H]2c3cccc4[nH]cc(c34)C[C@H]21
inactive: [1] | [6] | [4]

C[C@H](CS)C(=O)N1CCC[C@H]1C(=O)O
inactive: [1] | [3] | [4] | [5]

CC(=O)OC(C)C[N+](C)(C)C (centres undefined)
inactive: [4] | [5]

COC(=O)[C@H]1[C@H]2C[C@@H]3c4[nH]c5cc(OC)ccc5c4CCN3C[C@H]2C[C@@H](OC(=O)c2cc(OC)c(OC)c(OC)c2)[C@@H]1OC
active: [4] 10 µM
inactive: [1] | [2] | [6]
